The source of these data is PubChem BioAssay.

Experiment [1] is described as follows: antimalarial activity against Dd2 strain (AID 2302;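 active means growth inhibition above 50% at the single 2 µM test dose, taken to imply half-maximal potency below 2 µM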;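 further: 0% = DMSO untreated growth and 100% = chloroquine plus artemisinin killed control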). Particulars: P. falciparum Dd2 in RBCs, LDH growth readout, 72 h; at 2 µM; hits give high values.
A short description of experiment [2]: human hepatoma cell viability loss – ATP luminescence, cytotoxicity control for P. falciparum antimalarial project, primary screen (AID 2303;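 active means inhibition above 50%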;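 further: 0% = DMSO wells and 100% = digitonin-killed cells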). The settings on record: HepG2 viability, 24-48 h, at 10 µM, hits give high values.
In experiment [3] the target is L-lactate dehydrogenase (Plasmodium falciparum (isolate CDC / Honduras)) (UniProt Q27743). The experiment in a line: PfLDH activity inhibition – cell lysate, 3D7 strain, counter-screen for P. falciparum growth inhibition project (AID 2304).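 Further: 0% = vehicle and 100% = reference inhibitor.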 The settings on record: P. falciparum 3D7 crude extract, LDH APAD/NBT absorbance; at 2 µM; hits give high values. On the technique in general: Counterscreens check selectivity or assay interference.
Chain of L-lactate dehydrogenase (Plasmodium falciparum (isolate CDC / Honduras)) (Q27743 whole entry, looked up): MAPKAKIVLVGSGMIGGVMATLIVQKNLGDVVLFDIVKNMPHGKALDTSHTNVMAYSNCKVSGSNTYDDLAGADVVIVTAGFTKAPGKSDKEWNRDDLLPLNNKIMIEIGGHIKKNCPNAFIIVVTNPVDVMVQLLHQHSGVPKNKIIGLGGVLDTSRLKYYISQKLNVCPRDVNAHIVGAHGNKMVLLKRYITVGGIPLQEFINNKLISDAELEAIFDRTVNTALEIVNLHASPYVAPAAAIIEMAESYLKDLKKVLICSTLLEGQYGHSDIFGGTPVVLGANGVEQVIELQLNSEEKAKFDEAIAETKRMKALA

Experiment [4] is described as follows: inhibition of 3D7 malaria parasite growth – strain 3D7 (AID 2306).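 Further: 0% = DMSO wells and 100% = chloroquine plus artemisinin control wells.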 The settings on record: P. falciparum 3D7 erythrocytic growth, LDH absorbance, 72 h; at 2 µM; hits give high values.
For experiment [5], the target named is Calcium-dependent protein kinase 1 (Plasmodium falciparum (isolate 3D7)) (UniProt P62344). The experiment in a line: PfCDPK1 kinase inhibitors, biochemical, TCAMS library (AID 1159585; cut-off not given, nearly all actives have IC50 up to about 0.98 µM;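 further: inhibitors leave more ATP so luminescence rises with inhibition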). Particulars: recombinant PfCDPK1, Kinase-Glo ATP depletion luminescence. On the technique in general: Kinase-Glo reads ATP consumption through a luciferase reaction.
Chain of Calcium-dependent protein kinase 1 (Plasmodium falciparum (isolate 3D7)) (P62344 whole entry, looked up): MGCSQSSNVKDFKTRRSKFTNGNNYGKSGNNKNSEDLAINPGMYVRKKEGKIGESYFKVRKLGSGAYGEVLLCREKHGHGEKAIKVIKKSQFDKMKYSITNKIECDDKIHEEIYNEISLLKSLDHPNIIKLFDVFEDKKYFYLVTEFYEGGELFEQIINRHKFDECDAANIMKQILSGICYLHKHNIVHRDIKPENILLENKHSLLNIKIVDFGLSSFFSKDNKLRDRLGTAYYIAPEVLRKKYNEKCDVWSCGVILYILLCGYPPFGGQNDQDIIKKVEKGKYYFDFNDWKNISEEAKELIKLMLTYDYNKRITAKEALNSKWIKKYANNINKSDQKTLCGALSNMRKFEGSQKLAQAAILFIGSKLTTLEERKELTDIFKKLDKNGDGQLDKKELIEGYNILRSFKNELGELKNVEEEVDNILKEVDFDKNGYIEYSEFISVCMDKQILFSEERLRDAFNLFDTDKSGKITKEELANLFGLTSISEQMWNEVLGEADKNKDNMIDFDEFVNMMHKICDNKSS
The target in experiment [6] is Plasmodium falciparum protein kinase 6 (PK6, PF3D7_1337100) (UniProt Q8IDW1). The experiment in a line: PfPK6 kinase inhibitors, biochemical, TCAMS library (AID 1159586). Particulars: recombinant PfPK6, Kinase-Glo ATP depletion luminescence.
Chain of Plasmodium falciparum protein kinase 6 (PK6, PF3D7_1337100) (Q8IDW1 1-305): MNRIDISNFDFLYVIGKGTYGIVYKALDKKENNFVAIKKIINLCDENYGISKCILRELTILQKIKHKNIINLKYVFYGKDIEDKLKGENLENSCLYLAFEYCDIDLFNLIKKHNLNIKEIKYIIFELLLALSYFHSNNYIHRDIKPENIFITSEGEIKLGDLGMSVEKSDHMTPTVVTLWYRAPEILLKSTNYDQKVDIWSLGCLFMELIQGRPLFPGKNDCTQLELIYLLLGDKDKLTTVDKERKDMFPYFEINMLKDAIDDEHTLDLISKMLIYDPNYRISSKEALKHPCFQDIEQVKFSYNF
Experiment [7] addresses Protein kinase 7 (PK7), Plasmodium falciparum 3D7 (PF3D7_0213400) (UniProt Q7YTF7). Briefly: inhibition of Plasmodium PK7 catalytic activity – biochemical, TCAMS antimalarial set, Kinase-Glo luminescence (AID 1159587). The settings on record: recombinant PfPK7, Kinase-Glo ATP depletion luminescence.
For experiment [8], the target named is Calcium-dependent protein kinase 4 (Plasmodium falciparum (isolate 3D7)) (UniProt Q8IBS5). Briefly: PfCDPK4 kinase inhibitors, biochemical, TCAMS library (AID 1159588; cut-off not given, nearly all actives have IC50 up to about 0.91 µM). Particulars: recombinant PfCDPK4, Kinase-Glo ATP depletion luminescence.
Chain of Calcium-dependent protein kinase 4 (Plasmodium falciparum (isolate 3D7)) (Q8IBS5 whole entry, looked up): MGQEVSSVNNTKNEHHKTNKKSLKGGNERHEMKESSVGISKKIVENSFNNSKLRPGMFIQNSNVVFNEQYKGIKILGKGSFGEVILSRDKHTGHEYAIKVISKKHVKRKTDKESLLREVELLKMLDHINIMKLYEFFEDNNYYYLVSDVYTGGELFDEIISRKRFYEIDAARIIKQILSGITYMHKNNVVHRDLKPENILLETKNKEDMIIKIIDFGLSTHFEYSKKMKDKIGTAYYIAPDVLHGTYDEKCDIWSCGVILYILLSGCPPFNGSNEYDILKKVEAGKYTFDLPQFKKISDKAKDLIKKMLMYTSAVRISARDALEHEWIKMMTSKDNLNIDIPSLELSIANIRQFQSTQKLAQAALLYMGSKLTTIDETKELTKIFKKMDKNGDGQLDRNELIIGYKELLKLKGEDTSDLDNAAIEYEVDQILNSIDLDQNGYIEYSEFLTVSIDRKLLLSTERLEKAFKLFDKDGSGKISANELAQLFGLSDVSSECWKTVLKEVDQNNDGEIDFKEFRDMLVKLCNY

A number with no mark means an inactive call. For some of these results: Results with a measured potency or affinity are listed apart. The source made the active and inactive calls. Unless noted, how the calls were made is not given here.

Chain of Protein kinase 7 (PK7), Plasmodium falciparum 3D7 (PF3D7_0213400) (Q7YTF7 1-343): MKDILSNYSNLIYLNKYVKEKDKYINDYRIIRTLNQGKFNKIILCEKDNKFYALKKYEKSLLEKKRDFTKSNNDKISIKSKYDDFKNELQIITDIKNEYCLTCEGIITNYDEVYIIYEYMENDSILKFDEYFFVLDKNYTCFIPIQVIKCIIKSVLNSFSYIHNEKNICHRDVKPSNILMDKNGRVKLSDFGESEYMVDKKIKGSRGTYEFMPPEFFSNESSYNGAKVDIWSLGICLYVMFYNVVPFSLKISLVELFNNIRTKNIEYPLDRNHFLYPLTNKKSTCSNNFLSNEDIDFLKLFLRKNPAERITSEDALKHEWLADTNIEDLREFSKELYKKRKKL

In general, inhibition refers to the relative decrease from the control value, in per cent. Take `CCOCCCNc1nc2cc(OC)c(OC)cc2c2nc(-c3ccccc3)nn12`: the growth inhibition in experiment [1] was 98% (active); in experiment [4], 96% (active). Also, the inhibition in experiment [2] was 10%; in experiment [3] it was -3%. Besides, the outcome in experiment [5], in experiment [6], in experiment [7] and in experiment [8] was inactive.

On to `CC(C)(C)Oc1ccc(C[C@@H]2NC3(C(=O)N(Cc4ccc(Cl)c(Cl)c4)c4ccccc43)C3C(=O)N(c4ccc(Br)cc4)C(=O)C32)cc1` (stereo not given in full), for which the growth inhibition in experiment [1] was 25%; in experiment [4], 86% (active). For the same molecule, the inhibition in experiment [2] was 1%; in experiment [3], 6%. The result in experiment [5], in experiment [6], in experiment [7] and in experiment [8] was inactive.

Consider `CN1CCN(CCCN(Cc2csc(-c3ccc(CNCc4ccccc4)cc3)n2)C(=O)Nc2cccc(Cl)c2)CC1`, for which the figures for the growth inhibition in experiment [1] and in experiment [4] were 67% (active) and 102% (active), respectively. Besides, the inhibition in experiment [2] is 32%; in experiment [3], -5%. Besides, the result in experiment [5], in experiment [6], in experiment [7] and in experiment [8] was inactive.

In the case of `COc1ccccc1CCN1CCC(CN(C)Cc2ccc(O)c(Cl)c2)CC1`, the growth inhibition was 52% (active) in experiment [1] and 101% (active) in experiment [4]. Besides, the inhibition in experiment [2] was 19%; in experiment [3], -3%. The outcome in experiment [5], in experiment [6], in experiment [7] and in experiment [8] was inactive.

For the molecule `c1ccc(Oc2ccc(Nc3ccnc4c(-c5ccccn5)cccc34)cc2)cc1`, the growth inhibition in experiment [1] is 58% (active); in experiment [4], 100% (active). The values for the inhibition in experiment [2] and in experiment [3] were 31% and -8%, respectively. Besides, the outcome in experiment [5], in experiment [6], in experiment [7] and in experiment [8] was inactive.

Turning to `CNC(=C[N+](=O)[O-])NCCSCc1cc(C)c(CN(C)C)s1`, the growth inhibition in experiment [1] is 96% (active); in experiment [4] it was 98% (active). The inhibition in experiment [2] is 48%; in experiment [3], -1%. For the same molecule, the result in experiment [5], in experiment [6], in experiment [7] and in experiment [8] was inactive.

As to `Cc1cc(OCC(=O)Nc2ccc(-c3nc4ccccc4[nH]3)cc2)cc(C)c1Cl`, the figures for the growth inhibition in experiment [1] and in experiment [4] were 0% and 99% (active), respectively. Besides, the inhibition was 5% in experiment [2] and -1% in experiment [3]. Moreover, the result in experiment [5], in experiment [6], in experiment [7] and in experiment [8] was inactive.

For the molecule `CC(Cc1ccc(NC(=O)c2ccc(CNCCCCc3ccccc3)cc2)cc1)NCCc1cccc(Cl)c1` (stereo not given), the growth inhibition in experiment [1] is 96% (active); in experiment [4], 100% (active). For the same molecule, the inhibition is 100% (active) in experiment [2] and -1% in experiment [3]. The outcome in experiment [5], in experiment [6], in experiment [7] and in experiment [8] was inactive.

For `CCNc1cc(C(=O)N[C@@H](Cc2ccccc2)[C@H](O)CNC(C)(C)Cc2cccc(OC)c2)cc(N2CCCC2=O)c1`, the results for the growth inhibition in experiment [1] and in experiment [4] were 97% (active) and 99% (active), respectively. The inhibition in experiment [2] is 7%; in experiment [3] it was -8%. Besides, the result in experiment [5], in experiment [6], in experiment [7] and in experiment [8] was inactive.

Take `Cc1ccc2c(NN=Cc3ccccc3[N+](=O)[O-])cc(C)nc2c1`: the figures for the growth inhibition in experiment [1] and in experiment [4] were 100% (active) and 102% (active), respectively. The inhibition in experiment [2] is 13%; in experiment [3], 4%. Besides, the outcome in experiment [5], in experiment [6], in experiment [7] and in experiment [8] was inactive.

As for `O=C(CCCCCNC(=O)c1ccc(O)c(-c2ccc(Cl)c(Cl)c2)c1)NCCN1CCOCC1`, the figures for the growth inhibition in experiment [1] and in experiment [4] were 0% and 95% (active), respectively. For the same molecule, the inhibition in experiment [2] is -7%; in experiment [3], -3%. In addition, the outcome in experiment [5], in experiment [6], in experiment [7] and in experiment [8] was inactive.

For the molecule `Cc1ccc([C@@H]2CC(=O)CC(c3ccccn3)[C@H]2[N+](=O)[O-])cc1` (stereo not given in full), the results for the growth inhibition in experiment [1] and in experiment [4] were 2% and 97% (active), respectively. The inhibition in experiment [2] is 5%; in experiment [3], -1%. Further, the outcome in experiment [5], in experiment [6], in experiment [7] and in experiment [8] was inactive.

For the molecule `COc1ccc(CCNCCCCCCNCCc2ccccc2Cl)cc1OC`, the growth inhibition is 3% in experiment [1] and 96% (active) in experiment [4]. The inhibition was 13% in experiment [2] and -1% in experiment [3]. Besides, the result in experiment [5], in experiment [6], in experiment [7] and in experiment [8] was inactive.

On to `CCOC(=O)c1cc(=O)c2ccc(OCC#N)cc2o1`, for which the values for the growth inhibition in experiment [1] and in experiment [4] were 86% (active) and 88% (active), respectively. The inhibition in experiment [2] was 2%; in experiment [3], -6%. For the same molecule, the outcome in experiment [5], in experiment [6], in experiment [7] and in experiment [8] was inactive.

Turning to `CCCN(CC)CCOC(=O)c1ccccc1`, the figures for the growth inhibition in experiment [1] and in experiment [4] were 1% and 99% (active), respectively. Moreover, the inhibition in experiment [2] is 2%; in experiment [3], -4%. In addition, the outcome in experiment [5], in experiment [6], in experiment [7] and in experiment [8] was inactive.

With `Cc1[nH]c(C)c([N+](=O)[O-])c(=O)c1-c1ccc(Oc2ccc(OC(F)(F)F)cc2)cc1`, the growth inhibition in experiment [1] and in experiment [4] was 97% (active) in each case. Further, the inhibition in experiment [2] and in experiment [3] was -2% each time. The outcome in experiment [5], in experiment [6], in experiment [7] and in experiment [8] was inactive.

For the molecule `c1ccc(CN2CCN(c3cc(-c4cncc(-c5ccccc5)c4)nc(-c4ccccc4)n3)CC2)cc1`, the results for the growth inhibition in experiment [1] and in experiment [4] were 12% and 88% (active), respectively. The results for the inhibition in experiment [2] and in experiment [3] were 9% and 0%, respectively. The outcome in experiment [5], in experiment [6], in experiment [7] and in experiment [8] was inactive.

On to `Cc1nc(-c2nc(NCCc3ccncc3)ncc2-c2ccsc2)sc1C`, for which the results for the growth inhibition in experiment [1] and in experiment [4] were 87% (active) and 92% (active), respectively. Moreover, the inhibition in experiment [2] was 10%; in experiment [3], -1%. Also, the outcome in experiment [5], in experiment [6], in experiment [7] and in experiment [8] was inactive.

For `Cc1cccc2[nH]c(-c3ccc(-c4cccc(CNC(C)C)c4)s3)nc12`, the growth inhibition in experiment [1] was 97% (active); in experiment [4], 100% (active). For the same molecule, the inhibition was 12% in experiment [2] and 2% in experiment [3]. Also, the outcome in experiment [5], in experiment [6], in experiment [7] and in experiment [8] was inactive.

Turning to `Cn1cncc1C(=O)Nc1cccc(-c2ccc(-c3nc4ccc(F)cc4[nH]3)s2)c1`, the results for the growth inhibition in experiment [1] and in experiment [4] were 27% and 99% (active), respectively. For the same molecule, the inhibition in experiment [2] was -9%; in experiment [3], 1%. Further, the outcome in experiment [5], in experiment [6], in experiment [7] and in experiment [8] was inactive.
